Assay results reported in PubChem BioAssay (Tox21).
Inconclusive results are not listed. Active and inactive are the calls of the source. Unless noted, calls come from the whole dose curve; as a rule, active = well fitted curve in the direction sought with a large enough effect in the repeat runs; inconclusive = weak or mixed curves; inactive = flat fitted curve, though single readings scatter.

Assays:
[1] = qHTS assay to test for compound auto fluorescence at 535 nm (green) in HEK293 cells (AID 720680)
[2] = qHTS assay to test for compound auto fluorescence at 460 nm (blue) in HEK293 cell free culture (AID 720681)
Method in brief: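 Compounds were added to cell-free DMEM with 10% FBS and fluorescence read directly. The blue channel used 405 nm excitation and 460 nm emission, with triamterene as the reference fluorophore.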

[3] = qHTS assay to test for compound auto fluorescence at 535 nm (green) in HEK293 cell free culture (AID 720682)
Method in brief: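 Compounds were pin-transferred into cell-free DMEM with 10% FBS, and green fluorescence was read at excitation 485 nm and emission 535 nm. Intensities were expressed as fluorescein-equivalent values.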

[4] = qHTS assay to test for compound auto fluorescence at 590 nm (red) in HEK293 cell free culture (AID 720683)
Method in brief: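 Cell-free wells of DMEM with 10% FBS received compound, and intrinsic fluorescence was read at excitation/emission 540/590 nm. Values expressed as equivalence to Rose Bengal sodium.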

[5] = qHTS assay to test for compound auto fluorescence at 590 nm (red) in HepG2 cell free culture (AID 720684)
Method in brief: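 Rose Bengal sodium served as the reference for red signal. Test compounds were dispensed into serum-containing MEM (10% FBS) without cells, and plates were read at 540/590 nm.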

[6] = qHTS assay to test for compound auto fluorescence at 460 nm (blue) in HepG2 cell free culture (AID 720685)
Method in brief: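 Cell-free plates of MEM plus 10% FBS received 23 nL compound or DMSO vehicle; blue-channel (405/460 nm) intensity scored against triamterene as reference fluorophore.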

[7] = qHTS assay to test for compound auto fluorescence at 535 nm (green) in HepG2 cell free culture (AID 720686)
[8] = qHTS assay to test for compound auto fluorescence at 460 nm (blue) in HepG2 cells (AID 720687)
Method in brief: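 HepG2 cells in MEM with 10% FBS, attached overnight at 37 C, were exposed to compound or DMSO for 1 hr at 37 C, 5% CO2. Blue fluorescence was read at 405/460 nm, with triamterene as reference fluorophore.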

[9] = molecular target: Glucocorticoid receptor (Homo sapiens) (UniProt P04150); assay: qHTS assay to identify small molecule agonists of the glucocorticoid receptor (GR) signaling pathway (AID 720691; active = well fitted activation curve with a large enough effect in the signal ratio in the repeat runs, not every such curve was filed as active; the % refers to the signal ratio)
Method in brief: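 Cells: GR-bla HeLa, endogenous GR with stably integrated GRE-beta-lactamase reporter. Treatment 18 h, 37 C, compounds delivered in DMSO. Detection via LiveBLAzer B/G FRET substrate, 2 h RT, fluorescence intensity.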

[10] = molecular target: Glucocorticoid receptor (Homo sapiens) (UniProt P04150); assay: qHTS assay to identify small molecule antagonists of the glucocorticoid receptor (GR) signaling pathway (AID 720692; active = well fitted inhibition curve with a large enough effect in the signal ratio in the repeat runs, not every such curve was filed as active; the % refers to the signal ratio)
Method in brief: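 Quantitative HTS in antagonist format: HeLa cells expressing endogenous GR and a stably integrated GRE-bla reporter, stimulated with 5 nM dexamethasone (final) alongside test compounds for 18 h.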

Measured: Potency

Chain of Glucocorticoid receptor (Homo sapiens) (P04150 whole entry, looked up): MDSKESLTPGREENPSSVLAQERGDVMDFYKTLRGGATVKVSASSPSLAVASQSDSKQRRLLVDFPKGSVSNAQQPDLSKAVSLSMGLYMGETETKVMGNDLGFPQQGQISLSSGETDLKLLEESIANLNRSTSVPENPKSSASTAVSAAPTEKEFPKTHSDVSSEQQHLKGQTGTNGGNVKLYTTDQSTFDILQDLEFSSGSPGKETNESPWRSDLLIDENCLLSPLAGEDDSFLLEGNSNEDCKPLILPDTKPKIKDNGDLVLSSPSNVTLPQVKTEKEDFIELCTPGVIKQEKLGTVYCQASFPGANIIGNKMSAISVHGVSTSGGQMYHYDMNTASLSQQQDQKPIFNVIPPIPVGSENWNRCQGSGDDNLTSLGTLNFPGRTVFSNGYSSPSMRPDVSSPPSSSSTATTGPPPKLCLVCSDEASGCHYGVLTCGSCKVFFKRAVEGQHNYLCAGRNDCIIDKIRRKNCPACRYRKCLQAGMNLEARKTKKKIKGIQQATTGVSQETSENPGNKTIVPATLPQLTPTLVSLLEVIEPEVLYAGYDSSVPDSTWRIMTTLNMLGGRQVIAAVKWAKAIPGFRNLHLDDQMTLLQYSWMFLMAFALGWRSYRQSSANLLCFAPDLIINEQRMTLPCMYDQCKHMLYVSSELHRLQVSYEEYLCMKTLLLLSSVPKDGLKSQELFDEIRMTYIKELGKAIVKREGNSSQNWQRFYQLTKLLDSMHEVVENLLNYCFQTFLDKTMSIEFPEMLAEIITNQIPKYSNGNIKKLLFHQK

C(CCOCC1CO1)COCC1CO1 (centres undefined)
inactive: all assays above

CCCSC(=O)Cl
inactive: all assays above

O=C(Nc1ccccc1)c1ccccc1I
not listed: [9]
inactive: all other assays above

CCN(CC)C(=O)[C@@H]1C=C2c3cccc4[nH]cc(c34)C[C@H]2N(C)C1
inactive: all assays above

CCOP(=O)(N=C1SCCS1)OCC
inactive: all assays above

COC(=O)C1=CCCN(C)C1
inactive: all assays above

CNC(=O)Oc1ccc(N(C)C)c(C)c1
inactive: all assays above

CN/C(=N\[N+](=O)[O-])NCC1CCOC1 (centres undefined)
not listed: [9]
inactive: all other assays above

c1cc2c(c(N3CCNCC3)c1)OCCO2
inactive: all assays above

ClC(Cl)(Cl)C(Cl)(Cl)Cl
inactive: all assays above

CCCCc1ccc(O)cc1
inactive: all assays above

C=CC1CC=CCC1 (centres undefined)
inactive: all assays above

Clc1cccc(N2CCNCC2)c1
inactive: all assays above

O=P(O)(Oc1ccccc1)Oc1ccccc1
inactive: all assays above

Nc1ccccc1Cl
inactive: all assays above

CC(C)CC#N
not listed: [9]
inactive: all other assays above

C=C(C)CN(CC)c1c([N+](=O)[O-])cc(C(F)(F)F)cc1[N+](=O)[O-]
inactive: all assays above

O=[N+]([O-])c1cccc2cccnc12
not listed: [9]
inactive: all other assays above

CC(Cl)(Cl)[N+](=O)[O-]
inactive: all assays above

COC(=O)C(c1ccccc1)C1CCCCN1 (centres undefined)
not listed: [9]
inactive: all other assays above

COc1ncc(F)c2nc(S(=O)(=O)Nc3c(F)cccc3F)nn12
not listed: [9]
inactive: all other assays above

CS(=O)(=O)c1cc(C(F)(F)F)ccc1C(=O)c1cnoc1C1CC1
not listed: [9]
inactive: all other assays above

CCOC(=O)/C=C(C)/C=C/C[C@@H](C)CCCC(C)C
inactive: all assays above

C[N+](=O)[O-]
not listed: [5] | [9] | [10]
inactive: all other assays above

C#CCN1C(=O)COc2cc(F)c(N3C(=O)C4=C(CCCC4)C3=O)cc21
not listed: [9]
inactive: all other assays above
